The record followed here is PubChem BioAssay (EPA / NIEHS).

One may read the AC50 as the concentration giving half of the maximal activity seen.

Structures are written as SMILES. Activity calls are given as the source filed them. How the source made its calls: active means hit-call score of the fitted dose curve at least 0.9, where 1 is the maximum; inactive means score below 0.9.

Read-out in the test: Plasminogen activator inhibitor-1 (PAI1), SERPINE1 (gene 5054)
Kind of test: BSK_BE3C_PAI1: BioMAP Diversity Plus: BE3C Assay for Plasminogen activator inhibitor-1 (PAI1) Biomarker Activity (AID 2283037). The following applies: primary human bronchial epithelial cells; actives raise or lower the signal. The method in brief: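 PAI-1 was measured by ELISA in human primary bronchial epithelial cultures 24 h after chemical dosing, with cytotoxicity checked by SRB total-protein staining in parallel cultures. Activity was fitted in both directions relative to DMSO.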
As to `O=C(O)C(F)(F)C(F)(F)C(F)(F)C(F)(F)C(F)(F)C(F)(F)C(F)(F)F`, the outcome was inactive.

For `COP(=O)(OC)OC=C(Cl)Cl`, the AC50 was 20 µM (active).

As for `COP(=S)(OC)Oc1ccc([N+](=O)[O-])cc1`, the outcome was inactive.

As to `O=C(NC(=O)c1c(F)cccc1F)Nc1ccc(OC(F)(F)C(F)OC(F)(F)F)c(Cl)c1` (centres undefined), the result was inactive.

For the compound `CCc1ccc(C(=O)NN(C(=O)c2cc(C)cc(C)c2)C(C)(C)C)cc1`, the outcome was inactive.

In the case of `COC(=O)c1ccccc1S(=O)(=O)NC(=O)N(C)c1nc(C)nc(OC)n1`, the result was inactive.

Take `COC(=O)c1ccccc1CS(=O)(=O)NC(=O)Nc1nc(OC)cc(OC)n1`: the outcome was inactive.

Regarding `O=C(O)CCCOc1ccc(Cl)cc1Cl`, the outcome was inactive.

As for `O=[N+]([O-])/N=C1\NCCN1Cc1ccc(Cl)nc1`, the result was inactive.

Take `Cc1[nH]c(=O)n(C(C)(C)C)c(=O)c1Cl`: the result was inactive.

Take `CC(C)(C)C(O)C(Oc1ccc(Cl)cc1)n1cncn1` (centres undefined): the outcome was inactive.

For the compound `CCOCN(C(=O)CCl)c1c(C)cccc1CC`, the outcome was inactive.

Turning to `[2H]C1([2H])[n+]2ccccc2-c2cccc[n+]2C1([2H])[2H]`, the outcome was inactive.

Take `CCOc1nc(NC)nc(NC(=O)NS(=O)(=O)c2ccccc2C(=O)OC)n1`: the result was inactive.

Consider `Cc1cc(C)nc(NC(=O)NS(=O)(=O)c2ccccc2C(=O)OC2COC2)n1`, for which the outcome was inactive.

On to `COc1nn(CSP(=S)(OC)OC)c(=O)s1`, for which the result was inactive.

For `Oc1ccc(Cl)cc1Cc1ccccc1`, the AC50 is 34.4 µM (active) [middle of 7 runs].

As to `CCOC1Oc2ccc(OS(C)(=O)=O)cc2C1(C)C` (centres undefined), the outcome was inactive.

As for `ClC1C(Cl)C(Cl)C(Cl)C(Cl)C1Cl` (centres undefined), the result was inactive.
